Only some compounds are listed: those with a hit (about 2.2% of all), similar ones and a draw of the others.
Nrf2 block – Nrf2 qHTS screen for inhibitors; A549 ARE-Fluc reporter, luciferase luminescence, 18-24 h; Potency, µM (doses to about 46 µM), hits mostly inhibitors; 2.1% of 360,000 active; AID 504444, 2011; also: nearly all actives have a fitted effect of over 60% in size
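Concentration-response testing used A549 ARE_Fluc cells at 5000 cells/well. Following an 18-24 h compound incubation, viability was read by fluorescence (Ex 405/Em 525) and luciferase output by luminescence.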
miR-21 reporter – qHTS Assay for Modulators of miRNAs and/orActivators of miR-21. HeLa miR-21 FLuc reporter, luciferase, 48 h. Potency, µM (top dose mostly 38.3 µM), most hits filed as activators. 340,000 tested, under 10 active;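 also: miR-21 action dims this reporter so a rising signal means less miR-21 action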
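HeLa cells stably expressing CMV-driven firefly luciferase with a downstream miR-21 binding sequence, endogenously expressing miR-21, were treated with titrations (up to about 40uM final) for 48 hours at 37 degree Celsius. Luciferase luminescence was read after lysis.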
Nrf2 activator – qHTS of Nrf2 Activators. 0.31% of 410,000 active. Potency, µM (highest dose often 46.1 µM), most hits filed as activators. AID 624171, 2012. AREc32 ARE-luciferase reporter (MCF7-derived line), luminescence, 24 h; also: nearly all actives have a fitted effect of over 65% in size
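Nrf2 activation is followed as ARE-luciferase induction in the AREc32 line after one day of compound treatment; luminescence is read with Steady-Glo.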
B2AR arrestin – qHTS assay of beta-arrestin-biased ligands of beta2-adrenergic receptor | Beta-2 adrenergic receptor (Homo sapiens), P07550 | Potency, µM (titrated, usually from 46.1 µM), most hits filed as activators | 0.02% of 330,000 active | beta-arrestin recruitment to beta2AR, cell-based reporter; also: nearly all actives have a fitted effect of over 65% in size
Target sequence (P07550 whole entry, looked up): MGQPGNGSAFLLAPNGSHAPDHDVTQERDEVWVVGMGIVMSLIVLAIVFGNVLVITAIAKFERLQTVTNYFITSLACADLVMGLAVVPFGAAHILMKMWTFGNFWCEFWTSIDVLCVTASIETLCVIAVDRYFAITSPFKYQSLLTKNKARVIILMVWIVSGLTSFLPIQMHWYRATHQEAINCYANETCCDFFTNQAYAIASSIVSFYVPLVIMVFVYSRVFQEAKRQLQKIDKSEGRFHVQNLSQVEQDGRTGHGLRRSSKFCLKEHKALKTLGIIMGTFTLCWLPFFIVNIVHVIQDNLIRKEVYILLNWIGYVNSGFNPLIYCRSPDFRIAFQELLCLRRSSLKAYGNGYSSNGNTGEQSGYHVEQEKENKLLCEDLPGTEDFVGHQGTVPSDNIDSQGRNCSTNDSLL
A549 viability – Nrf2 qHTS screen for inhibitors: counterscreen for cytotoxicity; 0.16% of 390,000 active; A549 ARE-Fluc cells, CellTiter-Fluor viability, 18-24 h; Potency, µM (series often up to 46 µM), most hits filed as inhibitors; AID 504648, 2011
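A549 ARE-Fluc cells in 5% FBS OPTI-MEM, 5000 cells/well, rested 2 h then exposed to compounds in concentration-response for 18-24 h at 37 °C. Viability by CellTiter-Fluor fluorescence (Ex 405/Em 525) after 30 min; luciferase luminescence (BugLite, 15 min, RT) read afterwards.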
Of the large screens only hits and unclear results are named; the others gave an inactive call. Calls follow the shape of the dose curve; as a rule, active = well fitted curve in the direction sought with a large enough effect; inconclusive = small, poorly fitted or top-dose-only effect, or another doubt; inactive = no such curve, though single readings can be large; an effect the other way counts as inactive or inconclusive.

COc1ccc(NC(=O)N2CCN(c3cccc(C(F)(F)F)c3)CC2)cc1OC	Nrf2 block inconclusive
Cc1ccc(C2=CC(c3ccccc3)n3ncnc3N2)cc1 (stereo unspecified)	none (no result: miR-21 reporter, B2AR arrestin)
CC(C)(C)c1ccc(C(=O)N2CCC(c3nc4ccccc4o3)CC2)cc1	Nrf2 block inconclusive (no result: B2AR arrestin)
Cc1cc(Nc2cccc(Cl)c2)nc2ccc(NC(=O)Cc3ccc(Cl)cc3)cc12	Nrf2 block 23.1µM, miR-21 reporter inconclusive, A549 viability inconclusive (no result: B2AR arrestin)
CCCc1ccc(-c2cc(C(=O)NN3CCOCC3)c3ccccc3n2)cc1	Nrf2 block inconclusive
C1=C(c2ccccc2)Nc2ncnn2C1c1ccccc1 (stereo unspecified)	Nrf2 activator 7.08µM (no result: miR-21 reporter, B2AR arrestin)
Cc1ccccc1C(=O)Oc1cc(N)n(S(=O)(=O)c2ccccc2)n1	Nrf2 block 7.3µM
Cc1ccnc(SCC(=O)c2ccc(Br)cc2)c1C#N	Nrf2 block inconclusive, Nrf2 activator 2.2µM
CCN(CC)CCOc1ccc(Br)cc1	none
Cc1ccc(NC(=O)c2ccc(OCc3c(C)noc3C)cc2)c(C)c1	Nrf2 block 23µM (no result: miR-21 reporter)
Cc1nc2ccc(NS(=O)(=O)c3cccc([N+](=O)[O-])c3)cc2s1	Nrf2 block 18.4µM (no result: miR-21 reporter)
O=C(NNc1c2ccccc2nc2ccccc12)c1ccc(Cl)cc1	Nrf2 block inconclusive
Cc1ccc(-n2c(Cc3ccccc3)n[nH]c2=S)c(C)c1	Nrf2 block 13µM
Cc1nn(Cc2ccc(C(=O)Nc3ccccc3C(F)(F)F)o2)c(C)c1Br	Nrf2 block inconclusive
Cc1ccc(CN(Cc2ccco2)C(=S)NCC(=O)NCc2cccnc2)cc1	Nrf2 block 7.31µM
CCCCNC(=O)CCn1ccc2cc(S(=O)(=O)N3CCCC3)ccc21	none
CC(N=Cc1c(O)c2ccccc2oc1=O)C(=O)O (stereo unspecified)	Nrf2 block inconclusive
Cc1cc(C)c(C#N)c(OCC(=O)c2ccc(Br)cc2)n1	Nrf2 activator 6.3µM
O=C(NN=Cc1c(O)ccc2ccccc12)c1ccc2c(c1)OCO2	Nrf2 block 16µM, A549 viability inconclusive (no result: miR-21 reporter)
O=C(CCCN1C(=O)c2cccnc2Oc2ccc(Cl)cc21)NCc1ccccc1F	none (no result: B2AR arrestin)
O=S(=O)(NCCS(=O)(=O)N1CCN(c2ccccc2F)CC1)c1ccc(Cl)cc1	none (no result: Nrf2 block, B2AR arrestin)
COc1cc(-c2c(C#N)c(N)nc(SCc3ccncc3)c2C#N)cc(OC)c1OC	none
O=C(CCl)NCCN1C(=O)S/C(=C\c2cccnc2)C1=O	Nrf2 activator 12.6µM
CCOc1ccc(CCNC(=O)CN2C(=O)COc3ccc(S(=O)(=O)N4CCC(C)CC4)cc32)cc1	none (no result: B2AR arrestin)
COc1ccccc1C(=O)Oc1cc(N)n(S(=O)(=O)c2ccccc2)n1	none
Cc1ccc(NC(=O)c2cc(-c3cccs3)nc3ccccc23)c(C)c1	none (no result: B2AR arrestin)
O=C(CCc1nc2ccccc2c(=O)[nH]1)NCCN1C(=O)S/C(=C\c2ccc(OC(F)F)cc2)C1=O	Nrf2 block inconclusive (no result: miR-21 reporter, B2AR arrestin)
COc1ccc(OC2CCN(S(=O)(=O)c3ccc(C(C)=O)cc3)CC2)cc1	Nrf2 block 21µM
Cc1ccn2c(Nc3ccccc3)c(-c3ccccn3)nc2c1	Nrf2 block 26µM, A549 viability inconclusive
CN(C(=O)c1ccc2c(c1)N(Cc1cccc(Cl)c1)C(=O)c1ccccc1S2(=O)=O)C1CCCCC1	none (no result: Nrf2 block, B2AR arrestin)
Cc1cccn2c(=O)c(C(=O)NCc3cccc(F)c3)cnc12	none (no result: Nrf2 block, B2AR arrestin)
Cc1c(C(C)C)c(=O)n(-c2ccc(S(=O)(=O)NC3CC3)cc2)n1C	Nrf2 block inconclusive
COc1cccc(C2=CC(c3ccc(C)cc3)n3ncnc3N2)c1 (stereo unspecified)	none (no result: Nrf2 block, Nrf2 activator, A549 viability)
CCC(=O)Nc1ccc(C(=O)Cn2ncc(Cl)c(Cl)c2=O)cc1	miR-21 reporter inconclusive, Nrf2 activator 6.3µM
O=C(Nc1ccncc1)C1C(=O)c2ccccc2N(Cc2ccccc2)C1=O (stereo unspecified)	Nrf2 block inconclusive (no result: miR-21 reporter, Nrf2 activator, B2AR arrestin)
COc1c(O)ccc(/C=N\NC(=O)c2ccc3c(c2)OCO3)c1[N+](=O)[O-]	Nrf2 block 12µM
CCC1(c2ccccc2)NC(=O)N(CC(=O)Nc2cccc(S(=O)(=O)N3CCCCC3)c2)C1=O (stereo unspecified)	none (no result: miR-21 reporter)
N#CN=c1snc(-c2ccccc2)n1-c1ccc(Cl)cc1	none (no result: miR-21 reporter, Nrf2 activator, B2AR arrestin)
O=C(C[n+]1cccc(CNC(=O)c2ccc(OC(F)F)cc2)c1)c1ccccc1	Nrf2 block inconclusive
CCN(C(C)=O)c1cnc(C=NNC(N)=S)c2ccccc12	Nrf2 block 8.2µM, A549 viability inconclusive (no result: miR-21 reporter, B2AR arrestin)
CC(=O)Nc1ccc(SCC(=O)c2cc(C)n(-c3ccccc3)c2C)cc1	Nrf2 block inconclusive
O=C(COc1ccccc1C(=O)Nc1ccccc1)c1ccc(Br)cc1	Nrf2 block 21µM, A549 viability inconclusive
CCOC(=O)c1cc(S(=O)(=O)Nc2ccccc2OCC)[nH]n1	none (no result: Nrf2 block, B2AR arrestin)
CN(C)c1cc[n+](CC(=O)c2ccc(OC(F)F)cc2)cc1	Nrf2 block 20.6µM
Cc1sc(-n2c(C)cc(/C=C3\SC(=S)NC3=O)c2C)c(C#N)c1C	Nrf2 block inconclusive, A549 viability 21µM
O=C(Nc1ccccc1C(=O)NCCc1ccccc1)c1ccco1	Nrf2 activator 2.82µM (no result: Nrf2 block)
O=S(=O)(c1ccc(F)cc1)N1CCN(c2nc(-c3cccs3)nc3cc(Cl)ccc23)CC1	none (no result: miR-21 reporter, Nrf2 activator, B2AR arrestin)
COc1ccc2c(c1)c(N1CCCC1=O)c(C(=O)Nc1cc(C)c(Cl)cc1OC)n2C	none (no result: B2AR arrestin)
CCOc1ccc(/C=C/[N+](=O)[O-])c2ccccc12	Nrf2 block 26µM, miR-21 reporter inconclusive, A549 viability inconclusive
CC1CCC2(CC1)NC(=O)N(CC(=O)Nc1cccc(S(=O)(=O)N3CCCC3)c1)C2=O (stereo unspecified)	Nrf2 block 5.17µM (no result: miR-21 reporter)
COC(=O)c1cc(NC(=O)c2ccc(Cn3cc(Cl)cn3)o2)cc(C(=O)OC)c1	Nrf2 block 20.6µM, A549 viability inconclusive
COc1ccc(NC(=O)c2ccc3c(=O)n4c(nc3c2)CCCCC4)cc1	none
CN(CCO)c1nc(-c2cccs2)nc2ccccc12	none (no result: miR-21 reporter, Nrf2 activator, B2AR arrestin)
Cc1cc(Nc2cccc(C(F)(F)F)c2)nc2ccc(NC(=O)c3cccc(Cl)c3)cc12	Nrf2 block 26µM, A549 viability 18µM (no result: B2AR arrestin)
Cc1nn2c3c(cnc2c1-c1ccc(Cl)cc1)C(=O)CC(c1ccc(C(C)C)cc1)C3 (stereo unspecified)	none (no result: B2AR arrestin)
CC(=O)c1ccc(OCC(=O)Nc2cccc(S(=O)(=O)N3CCCC3)c2)cc1	Nrf2 block 16.4µM (no result: miR-21 reporter)
